The source of these data is PubChem BioAssay (NCATS).

Unmarked numbers belong to inactive results. Records with an inconclusive call do not appear. Where a call stands in place of a potency, no number is given. Activity calls are given as the source filed them. Unless noted, the call rests on the fitted dose curve; in most records, active means well fitted curve in the direction sought with a large enough effect; inconclusive means small, poorly fitted or top-dose-only effect, or another doubt; inactive means no such curve, though single readings can be large; an effect the other way counts as inactive or inconclusive.

Test [1] in a line: qHTS Assay for Identification of Small Molecule Agonists for Thrombopoietin (TPO) Signaling Pathway (AID 917). The method in brief:
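We measured Glycoprotein IIb promoter–luciferase output in IL-3-starved Ba/F3 murine cells expressing the human TPO receptor after 24 hrs at 37 C with compounds and 26 pM TPO.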
In general terms: Quantitative high-throughput screening tests each substance at several concentrations.

For test [2], the target named is Muscarinic acetylcholine receptor M1 (Rattus norvegicus) (UniProt P08482). The experiment in a line: qHTS Assay for Antagonists of Acetylcholine Muscarinic M1 Receptor: Kinetic Measurement of Intracellular Calcium Response (AID 943). Further: nearly all actives have a fitted effect of over 75% in size. Further: potency means the concentration at half of the fitted maximal effect. The method in brief: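 Rat M1-CHO cells, 2000/well, overnight → Fluo-4 no-wash dye with probenecid, 1 h 37C → compound 10 min, room temp → basal read 6 s → carbachol EC80 (100 nM) → 4 min kinetic read; peak/basal.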

Test [3] shares this target. As to the kind of experiment: qHTS Assay for Antagonists of Acetylcholine Muscarinic M1 Receptor: Measurement of IP-One Response (AID 944). Further: nearly all actives have a fitted effect of over 75% in size. Further: potency means the concentration at half of the fitted maximal effect. The method in brief: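 M1-CHO (rat), 2000 cells/well, overnight recovery; cpd 10 min; carbachol EC80 (200 nM), 30 min, HEPES buffer + 50 mM LiCl pH 7.4; IP-One HTRF, Ex 337, Em 620/665 nm.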
Test [4] deals with Pyruvate kinase (Leishmania mexicana) (UniProt Q27686). As to the kind of experiment: qHTS Validation Assay for Inhibitors of Leishmania Mexicana Pyruvate Kinase (AID 945). The method in brief:
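LmPYK E451W 0.2 nM; 0.5 mM PEP, 0.1 mM ADP, 7 mM MgCl2, 50 mM KCl, imidazole pH 7.2, 0.01% Tween 20, 0.05% BSA; 1 h RT; PKLight luminescence; DMSO-normalized.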

Test [5] can be described thus: Cell Viability - LYMP2-001 (AID 921).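 Further: series mostly up to about 92 µM; cells exposed to compound for 24 h at 37 °C; nearly all actives have a fitted effect of over 70% in size.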 The method in brief:
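qHTS, 1536-well; lymphoblastoid cells, 24 hr compound, 37 C; ATP by CellTiter-Glo, 30 min RT; luminescence; Hill-fit AC50.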

Test [6] is described as follows: Confirmation and Secondary Assay for Modulators of Hemoglobin Beta Chain Splicing at IVS2 705 locus (AID 930).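 Further: HeLa cells stably expressing the EGFP-705 splicing reporter; series mostly up to about 46 µM.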 Summed up: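 HeLa cells stably carrying EGFP interrupted by mutant beta-globin IVS2-705 intron (CMV-driven) were seeded at 500 cells/well, treated next day with compound for 2 days at 37C; corrected splicing restores EGFP, read as total peak GFP intensity per well.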

Test [7] in a line: MultiTox-Fluor Cytotoxicity Assay - LYMP1-001 - Dead Cells (AID 946).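 Further: cells exposed to compound for 16 h.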 Further: potency means the concentration at half of the fitted maximal effect. Summed up: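 LYMP1-001 lymphoblastoid cells (2500/well) treated 16 h at 37 C. Dead-cell protease cleavage of bis-AAF-R110 read at Ex/Em 485/520. Normalized to DMSO and 15 uM tetraoctylammonium bromide; AC50 from Hill fits.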
The nature of test [8]: MultiTox-Fluor Cytotoxicity Assay - LYMP1-001 - Live Cells (AID 947). Further: potency means the concentration at half of the fitted maximal effect.
Test [9] in a line: qHTS Assay for Identification of Small Molecule Agonists for Hypoxia Response Element Signaling Pathway (AID 914; active means well fitted activation curve with a large enough effect in the signal ratio, with a control signal flat, not every such curve was filed as active; the % refers to the signal ratio). The note with it: ME-180 HRE-bla reporter, beta-lactamase ratio, CoCl2, 17 h; stronger effect = higher value. The method in brief: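 ME-180 cells carrying an HRE-driven beta-lactamase reporter were treated with compounds in a titration series plus an EC50 level of CoCl2 for 17 h at 37 degrees Celsius; CCF4 readout as the 460nm/530nm ratio gave AC50 values.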

Test [10] in a line: qHTS Assay for Identification of Small Molecule Antagonists for Thrombopoietin (TPO) Signaling Pathway (AID 918). Further: potency means the concentration at half of the fitted maximal effect; nearly all actives have a fitted effect of over 60% in size. The note with it: TPO-dependent cell signaling reporter, antagonist mode. Summed up:
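Ba/F3 (murine, hTPO-R, GPIIb-luc reporter); overnight IL-3 withdrawal; cpd + TPO 26 pM final (EC50); 24 h 37 C/5% CO2; Steadylite luminescence after 10 min RT.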

Chain of Pyruvate kinase (Leishmania mexicana) (Q27686 2-499 E452W): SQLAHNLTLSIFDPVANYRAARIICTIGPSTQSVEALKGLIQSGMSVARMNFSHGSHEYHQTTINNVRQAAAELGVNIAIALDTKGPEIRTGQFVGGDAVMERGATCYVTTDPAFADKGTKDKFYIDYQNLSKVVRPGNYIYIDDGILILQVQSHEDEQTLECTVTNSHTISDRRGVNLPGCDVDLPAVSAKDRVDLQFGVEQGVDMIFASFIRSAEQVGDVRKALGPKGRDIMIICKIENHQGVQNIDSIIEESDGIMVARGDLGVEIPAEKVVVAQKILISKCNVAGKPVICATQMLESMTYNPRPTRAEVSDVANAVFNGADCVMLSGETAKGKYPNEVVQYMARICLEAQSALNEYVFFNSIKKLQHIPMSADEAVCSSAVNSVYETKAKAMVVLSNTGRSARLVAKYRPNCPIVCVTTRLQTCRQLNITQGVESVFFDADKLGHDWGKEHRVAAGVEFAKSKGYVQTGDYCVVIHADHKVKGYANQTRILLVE
Chain of Muscarinic acetylcholine receptor M1 (Rattus norvegicus) (P08482 whole entry, looked up): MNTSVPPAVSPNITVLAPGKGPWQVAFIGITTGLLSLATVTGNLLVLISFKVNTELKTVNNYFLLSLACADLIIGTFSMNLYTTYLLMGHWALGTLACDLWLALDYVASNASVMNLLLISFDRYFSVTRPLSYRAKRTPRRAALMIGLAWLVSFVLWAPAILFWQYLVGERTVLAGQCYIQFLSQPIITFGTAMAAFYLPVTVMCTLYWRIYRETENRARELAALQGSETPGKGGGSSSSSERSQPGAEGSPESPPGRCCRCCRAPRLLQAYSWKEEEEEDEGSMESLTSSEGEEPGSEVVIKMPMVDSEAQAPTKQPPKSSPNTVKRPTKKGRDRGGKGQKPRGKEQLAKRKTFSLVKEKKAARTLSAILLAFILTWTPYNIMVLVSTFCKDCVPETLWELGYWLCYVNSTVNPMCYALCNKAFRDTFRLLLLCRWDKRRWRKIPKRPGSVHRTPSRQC

On to `CC(C)C(=O)c1c(C(C)C)nn2ccccc12`, for which the compound was classed as inactive in test [1] and in test [4]. Also, the Potency entry in [2] and in test [3] was “inactive” each time.

Take `CC12CCC(CC1)C(C)(C)O2`: in test [5], the outcome was inactive. In addition, the Potency entry in test [6], in test [7] and in test [8] was “inactive” throughout.

As for `Nc1cc(=O)[nH]c(N)n1`, the outcome in test [1] and in test [4] was inactive. Further, the Potency entry in test [2] and in test [3] was “inactive” each time.

In the case of `CC(=O)OCC(=O)[C@@]1(O)CC[C@H]2[C@@H]3CCC4=CC(=O)CC[C@]4(C)[C@H]3C(=O)C[C@@]21C`, the compound was called inactive in [1] and in test [4].

In the case of `CCCn1cnc2c1c(=O)n(CCCCC(C)=O)c(=O)n2C`, the call in [1] and in test [4] was inactive. Moreover, the Potency entry in test [2] and in test [3] was “inactive” each time.

`CC1=C(CC(=O)O)c2cc(F)ccc2/C1=C\c1ccc(S(C)=O)cc1` (configuration not stated): the result in test [1] and in test [4] was inactive.

Turning to `N=c1c[n+](N2CCOCC2)[n-]o1`, the result in test [1] and in test [4] was inactive. The Potency result in test [3] was “inactive”.

On to `Cc1ncc([N+](=O)[O-])n1CC(O)CCl` (configuration not stated), for which the activation in test [9] is 4.13%.

Turning to `OCCN1CCN(CCCN2c3ccccc3Sc3ccc(Cl)cc32)CC1`, the Potency in [10] is 15.8 µM (active). Also, the result in test [4] was inactive.

In the case of `Oc1cccc(O)c1`, the compound was called inactive in test [5]. Besides, the Potency entry in [6] and in test [7] was “inactive” each time.

On to `CCC(=O)c1ccc(O)cc1`, for which, in test [9], the activation is 5.29%.

For the compound `C=Cc1c(C)c2cc3[nH]c(cc4nc(cc5nc(cc1[nH]2)C(C)=C5CCC(=O)O)C(CCC(=O)O)=C4C)c(C)c3C=C`, the compound was classed as inactive in test [1] and in [4]. Besides, the Potency result in test [2] and in test [3] was “inactive” in each case.

Turning to `CN(C)CCCN1c2ccccc2Sc2ccc(Cl)cc21`, the Potency in test [10] was 12.6 µM (active). For the same compound, the call in test [4] was inactive.

As to `CN(C)CCCN1c2ccccc2CCc2ccccc21`, the call in [1] and in test [4] was inactive.

With `C#CCN(C)Cc1ccccc1`, the compound was called inactive in test [1] and in test [4]. In addition, the Potency result in [2] and in test [3] was “inactive” in each case.

Take `C[C@]12C[C@H](O)[C@H]3[C@@H](CCC4=CC(=O)CC[C@@]43C)[C@@H]1CC[C@@H]2C(=O)CO`: the outcome in [5] and in test [4] was inactive. Besides, the Potency result in [2], in [3], in test [7] and in test [8] was “inactive” each time.

As to `NC1CCN(c2cccc(Cl)n2)CC1`, the compound was classed as inactive in [1] and in test [4].

On to `CN(C)CCC=C1c2ccccc2CCc2ccccc21`, for which the compound was called inactive in test [1] and in [4]. Moreover, the Potency entry in [8] was “inactive”.

On to `CCCCCCCCCCCCCCCC(=O)NCCO`, for which the outcome in test [1] and in test [4] was inactive. In addition, the Potency result in test [3] is “inactive”.

With `CCN(CC)CCNC(=O)c1cc(Cl)c(N)cc1OC`, the result in [1] and in [4] was inactive. For the same compound, the Potency result in [3] was “inactive”.

Consider `CC1=C(CC(=O)O)c2cc(F)ccc2/C1=C\c1ccc(S(C)(=O)=O)cc1`, for which the compound was called inactive in test [1] and in test [4]. In addition, in test [3], the Potency result was “inactive”.

Consider `COc1ccc(Cl)cc1C(=O)NCCc1ccc(S(=O)(=O)NC(=O)NC2CCCCC2)cc1`, for which the result in [1] and in test [4] was inactive. In [3], the Potency entry is “inactive”.

`NC(N)=NCCC[C@H](N)C(=O)O`: the outcome in test [1] and in test [4] was inactive. Moreover, the Potency entry in [3] is “inactive”.

With `C[C@]12CC[C@@H]3c4ccc(O)cc4CC[C@H]3[C@@H]1CCC2=O`, the compound was classed as inactive in test [1] and in test [4].

In the case of `OCc1cc(C(O)CNCCCCCCOCCCCc2ccccc2)ccc1O` (configuration not stated), the Potency in test [10] is 10 µM (active). In test [3], the Potency entry was “inactive”. For the same compound, the result in [4] was inactive.

For `CNCCCC1c2ccccc2C=Cc2ccccc21`, the Potency was 10 µM (active) in test [10] and 0.398 µM (active) in [3]. Also, the result in test [4] was inactive.

With `CC(C)NC[C@H](O)c1ccc(O)c(O)c1`, the compound was called inactive in [1] and in test [4].

For the compound `CC1(C)[C@@H]2CC[C@@]1(C)C(=O)C2`, the call in test [5] was inactive. In addition, the Potency result in test [7] and in [8] was “inactive” each time.

For `CNCCC(Oc1ccc(C(F)(F)F)cc1)c1ccccc1` (configuration not stated), the Potency entry in test [6] was “inactive”.

Turning to `Cc1ccc(C(C)C)cc2c(C)ccc1-2`, the Potency entry in [6] was “inactive”.

For the compound `Nc1ccc(S(=O)(=O)NC(=O)c2ccccc2)cc1`, the Potency entry in [6] is “inactive”.

Take `OCC(O)CN1CCN(c2ccccc2)CC1` (configuration not stated): the Potency entry in test [6] was “inactive”.

Consider `CCCCOC(=O)c1ccc(O)cc1`, for which the compound was classed as inactive in [5]. For the same compound, the Potency result in [7] and in [8] was “inactive” throughout.

Turning to `NCCNCCNCCNCCN`, the compound was called inactive in [5]. In addition, the Potency result in test [7] and in test [8] was “inactive” throughout.

`[Cl][In]([Cl])[Cl]`: the compound was classed as inactive in test [5]. Further, the Potency entry in test [7] and in test [8] was “inactive” in each case.

As to `COc1ccccc1O`, the result in [5] was inactive. Besides, the Potency result in test [7] and in [8] was “inactive” in each case.

Consider `COC(=O)C1=C(C)NC(C)=C(C(=O)OC)C1c1ccccc1[N+](=O)[O-]`, for which the outcome in test [4] was inactive.

`Cc1cc2nc3c(=O)[nH]c(=O)nc-3n(C[C@H](O)[C@H](O)[C@H](O)CO)c2cc1C`: in test [5], the outcome was inactive. Moreover, the Potency in test [7] is 39.8 µM (active). In addition, the Potency entry in [8] was “inactive”.

As to `c1ccc2c(CC3=NCCN3)cccc2c1`, in test [6], the Potency result was “inactive”.

For the compound `Cc1cc(CC(=O)O)n(C)c1C(=O)c1ccc(Cl)cc1`, the result in [5] was inactive. Moreover, the Potency entry in test [7] and in test [8] was “inactive” each time.

For the compound `CCCCCCCCCCCCOS(=O)(=O)O`, the call in test [5] was inactive. Besides, the Potency result in [7] and in [8] was “inactive” throughout.

Consider `NC(=O)N/N=C/c1ccc([N+](=O)[O-])o1`, for which the result in [5] was inactive. Further, the Potency result in test [7] and in [8] was “inactive” throughout.

For the compound `Cc1cc(N)c2ccccc2[n+]1CCCCCCCCCC[n+]1c(C)cc(N)c2ccccc21`, the Potency in test [2] is 1.78 µM (active); in [3], 2.24 µM (active). Also, the call in test [4] was inactive.

For `O=C1c2c(O)cccc2Cc2cccc(O)c21`, in [5], the result was inactive. For the same compound, the Potency entry in [7] and in test [8] was “inactive” in each case.

For `Cc1c(Cl)cccc1Nc1ccccc1C(=O)O`, the Potency result in test [6] is “inactive”.

For `Cc1c(O)cccc1C(=O)N[C@@H](CSc1ccccc1)[C@H](O)CN1C[C@H]2CCCC[C@H]2C[C@H]1C(=O)NC(C)(C)C`, the figures for the Potency in test [7] and in test [8] were 31.6 µM (active) and 39.8 µM (active), respectively.

`CCn1cc(C(=O)O)c(=O)c2cnc(N3CCNCC3)nc21`: the Potency result in test [6] was “inactive”.

On to `NCCNCCNCCN`, for which the compound was classed as inactive in test [5]. The Potency entry in [7] and in test [8] was “inactive” each time.

Regarding `O=C1O[C@H]([C@@H](O)CO)C(O)=C1O`, in test [5], the call was inactive. The Potency result in test [7] and in test [8] was “inactive” each time.

Regarding `NC(=O)c1ncn([C@@H]2O[C@H](CO)[C@@H](O)[C@H]2O)n1`, in [5], the call was inactive. Also, the Potency entry in test [3], in test [7] and in test [8] was “inactive” each time.

Turning to `Nc1ccc(S(=O)(=O)Nc2nccs2)cc1`, the Potency entry in [6], in test [7] and in [8] was “inactive” throughout.

For `Cc1cccc(Nc2cc(Cl)nc(SCC(=O)O)n2)c1C`, the Potency result in test [6] is “inactive”.

Take `CCN(CC)CCOC(=O)C1(C2CCCCC2)CCCCC1`: the compound was classed as inactive in test [4].

As to `Nc1ccc(S(=O)(=O)Nc2ccc(Cl)nn2)cc1`, in test [6], the Potency entry was “inactive”.
